From PubChem BioAssay (Tox21) come the findings set out here.

The structures appear in SMILES notation. Values joined by “and” are separate entries in the source; they are usually repeats but may differ in a detail not shown here. Equal values may be shown once. Records with an inconclusive call do not appear. Unmarked numbers belong to inactive results. Active and inactive are the calls of the source. Unless noted, calls come from the whole dose curve; as a rule, active = well fitted curve in the direction sought with a large enough effect in the repeat runs; inconclusive = weak or mixed curves; inactive = no such curve, though single readings can be large; an effect the other way counts as inactive or inconclusive.

The nature of test [1]: qHTS assay to identify small molecule agonists of the vitamin D receptor (VDR) signaling pathway - cell viability counter screen (AID 743224). Note: nearly all actives have a fitted effect of over 50% in size. Note: potency is the fitted concentration of half-maximal effect. The method, boiled down:
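Compounds were pin-transferred onto VDR-bla cells plated 4 h earlier; following 16 h incubation at 37C, cell viability was quantified by CellTiter-Glo luminescence after 30 min at room temperature.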

Test [2] in a line: qHTS assay to identify small molecule antagonists of the vitamin D receptor (VDR) signaling pathway - cell viability counter screen (AID 743225). Note: % is set by controls: 0 for no effect and ±100 for the full control effect; nearly all actives have a fitted effect of over 50% in size. Summed up:
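Parallel cytotoxicity test: VDR-UAS-bla HEK 293T, 3 nM (final) 1-alpha,25-dihydroxyvitamin D3 with test compound, 16 h, 37C. Endpoint is CellTiter-Glo luminescence in the same wells.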
Background: qHTS replaces the single test concentration by a dilution series.

A short description of test [3]: qHTS assay to identify small molecule agonists of the NFkB signaling pathway (AID 1159509; active = well fitted curve in the direction sought with a large enough effect in the signal ratio in the repeat runs, not every such curve was filed as active; the % refers to the signal ratio; note: series mostly up to about 61 µM; % is set by controls: 0 for no effect and ±100 for the full control effect). Summed up: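 Readout: FRET fluorescence, 405 nm excitation, 460/530 nm emission; beta-lactamase expression disrupts FRET. Cells: ME-180 stably carrying NF-kB-driven bla reporter. Compound exposure 5 hr, 37 C, 5% CO2.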
Test [4] in a line: qHTS assay to identify small molecule agonists of the NFkB signaling pathway - cell viability counter screen (AID 1159515; calls by dose curve; note: series mostly up to about 61 µM; % is set by controls: 0 for no effect and ±100 for the full control effect; nearly all actives have a fitted effect of over 55% in size). Summed up:
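Parallel cytotoxicity counter screen in ME-180 cells carrying an NFkB-response-element beta-lactamase reporter, 2,000 cells/well. Compound exposure lasted 5 hr at 37 C, 5% CO2. Cell viability was quantified by CellTiter-Glo luminescence.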

Test [5] is described as follows: qHTS assay to identify small molecule agonists of the endoplasmic reticulum stress response signaling pathway (AID 1159516; active = well fitted activation curve with a large enough effect in the signal ratio in the repeat runs, not every such curve was filed as active; the % refers to the signal ratio; note: % is set by controls: 0 for no effect and ±100 for the full control effect). The method, boiled down:
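Using a HeLa line with an ESRE-driven beta-lactamase gene, agonist activity was measured by FRET substrate fluorescence (460 and 530 nm emission) after cells were treated with compounds for 5 hr at 37 C and 5% CO2.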

The nature of test [6]: qHTS assay to identify small molecule agonists of the endoplasmic reticulum stress response signaling pathway - cell viability counter screen (AID 1159517; calls by dose curve;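 note: HeLa cells carrying an ER stress response element beta-lactamase reporter; series mostly up to about 61 µM; % is set by controls: 0 for no effect and ±100 for the full control effect; nearly all actives have a fitted effect of over 50% in size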). The method, boiled down:
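Steps: seed 1,500 ESRE-bla HeLa cells per well; incubate overnight at 37 C, 5% CO2; add compounds in DMSO for 5 hr; run FRET substrate 2 hr RT; add CellTiter-Glo, wait 30 min, read luminescence.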

Test [7] is described as follows: qHTS assay to identify small molecule antagonists of the retinoid-related orphan receptor gamma (ROR-gamma) signaling pathway - cell viability counter screen (AID 1159520). Note: % is set by controls: 0 for no effect and ±100 for the full control effect; nearly all actives have a fitted effect of over 50% in size. Summed up: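 Tet-on ROR gamma CHO cells were given compounds for 2 hr, then doxycycline hyclate at 1 uM final, and incubated 16 hr at 37 C. Viability was measured as ATP content by CellTiter-Glo luminescence.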

Test [8] concerns the target Nuclear receptor ROR-gamma (Homo sapiens) (UniProt P51449). The test can be described thus: qHTS assay to identify small molecule antagonists of the retinoid-related orphan receptor gamma (ROR-gamma) signaling pathway (AID 1159521; note: nearly all actives have a fitted effect of over 50% in size; note: potency is the fitted concentration of half-maximal effect). Summed up:
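Decreased RORE-driven luciferase luminescence indicates antagonism. Tet-on RORγ CHO cells received compound, then 1 uM final doxycycline 2 h later; signal read after 16 h incubation.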

Test [9] can be described thus: qHTS assay to identify small molecule agonists of the AP-1 signaling pathway - cell viability counter screen (AID 1159525; calls by dose curve; note: nearly all actives have a fitted effect of over 55% in size). Summed up: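 Same-well cytotoxicity counter screen of the Tox21 10K library in ME-180 cells. The readout is ATP-dependent luminescence after 5 h compound treatment. Data are normalised to DMSO and tetra n-octyl ammonium bromide controls.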
The nature of test [10]: qHTS assay to identify small molecule agonists of the AP-1 signaling pathway (AID 1159526; calls by dose curve; note: % is set by controls: 0 for no effect and ±100 for the full control effect).
Test [11] concerns the target Retinoic acid receptor RXR-alpha (Homo sapiens) (UniProt P19793). In words: qHTS assay to identify small molecule agonists of the RXR signaling pathway (AID 1159527; calls by dose curve; note: % is set by controls: 0 for no effect and ±100 for the full control effect; nearly all actives have a fitted effect of over 35% in size). The method, boiled down: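 16 hr incubation of compound-treated RXR-alpha-UAS-bla HEK 293T cells (2% charcoal-stripped FBS, 37 C) preceded a 2 hr room-temperature LiveBLAzer FRET substrate step and blue/green fluorescence measurement.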

A short description of test [12]: qHTS assay to identify small molecule agonists of the RXR signaling pathway - cell viability counter screen (AID 1159529). Summed up: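 In this parallel viability measure, GeneBLAzer RXR-alpha HEK 293T cells (2% charcoal-stripped FBS) were given a 5 hr preincubation, treated with compounds 16 hr at 37 C, and read by CellTiter-Glo luminescence.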
Test [13] can be described thus: qHTS assay to identify small molecule antagonists of the retinoid acid receptor (RAR) signaling pathway - cell viability counter screen (AID 1159551). Note: % is set by controls: 0 for no effect and ±100 for the full control effect; nearly all actives have a fitted effect of over 35% in size. Summed up:
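ATP-based viability, C3RL4 cells, 6 h at 37 C with 1 uM final retinol co-added after compound; luminescence read 30 min post CellTiter-Glo, RT.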

Test [14] in a line: qHTS assay to identify small molecule agonists of the retinoic acid receptor (RAR) signaling pathway (AID 1159553). Note: % is set by controls: 0 for no effect and ±100 for the full control effect. Summed up:
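Quantitative high-throughput format: the Tox21 10K library was tested on C3RL4 RARE-luciferase cells for 6 hr at 37 C and 5% CO2, with luminescence measured after a 30 min room-temperature reagent step.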

Test [15] can be described thus: qHTS assay to identify small molecule antagonists of the retinoic acid receptor (RAR) signaling pathway (AID 1159552). The method, boiled down: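 C3RL4 RARE-luc cells, overnight plating; retinol 1 uM final added right after compound; 6 hr 37 C; luciferase read at 30 min RT.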
Test [16] is described as follows: qHTS assay to identify small molecule antagonists of the estrogen related receptor (ERR) signaling pathway - cell viability counter screen (AID 1224818). Summed up: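 Quantitative high-throughput viability counter screen in ERR cells. Compounds (DMSO) incubated 17.5 h at 37 C; read-out was CellTiter-Fluor fluorescence.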
Test [17] in a line: qHTS assay to identify small molecule antagonists of the estrogen related receptor signaling pathway with the pleiotropic PPARgamma coactivator (PGC) cell viability counter screen (AID 1224822). The method, boiled down: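 Cytotoxicity in the PGC/ERR cell line is assessed with CellTiter-Fluor, read as fluorescence intensity 30 min after reagent addition, following 17.5 h compound treatment at 37 C.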

Test [18] in a line: qHTS assay to identify small molecule antagonists of the estrogen related receptor (ERR) signaling pathway (AID 1224819). Summed up: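 ERR reporter cell line (NTP) plated at 2,000 cells/well, settled 6 h at 37C/5% CO2, then exposed to LOPAC compounds for 18 h at 37C. One-Glo luciferase luminescence read after 30 min at room temperature.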
The nature of test [19]: qHTS assay to identify small molecule agonists of the estrogen related receptor (ERR) signaling pathway (AID 1224820). Note: % is set by controls: 0 for no effect and ±100 for the full control effect. The method, boiled down:
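Luminescence readout (One-Glo, 30 min RT) from NTP-supplied ERR cell line exposed to compounds for 18 h at 37 C. Cells seeded 2,000 per well and pre-incubated 6 h before pin-tool compound transfer.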

Test [20] concerns estrogen-related receptor alpha (ERRalpha) with PGC-1alpha coactivator, human. The test can be described thus: qHTS assay to identify small molecule antagonists of the estrogen related receptor signaling pathway with the pleiotropic PPARgamma coactivator (PGC) (AID 1224821; calls by dose curve). The method, boiled down: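 PGC/ERR reporter cells; 6 h pre-incubation 37 C/5% CO2; pin-tool compound in DMSO, 18 h 37 C; One-Glo added, 30 min RT; luminescence read. qHTS antagonist mode.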

Chain of Retinoic acid receptor RXR-alpha (Homo sapiens) (P19793 whole entry, looked up): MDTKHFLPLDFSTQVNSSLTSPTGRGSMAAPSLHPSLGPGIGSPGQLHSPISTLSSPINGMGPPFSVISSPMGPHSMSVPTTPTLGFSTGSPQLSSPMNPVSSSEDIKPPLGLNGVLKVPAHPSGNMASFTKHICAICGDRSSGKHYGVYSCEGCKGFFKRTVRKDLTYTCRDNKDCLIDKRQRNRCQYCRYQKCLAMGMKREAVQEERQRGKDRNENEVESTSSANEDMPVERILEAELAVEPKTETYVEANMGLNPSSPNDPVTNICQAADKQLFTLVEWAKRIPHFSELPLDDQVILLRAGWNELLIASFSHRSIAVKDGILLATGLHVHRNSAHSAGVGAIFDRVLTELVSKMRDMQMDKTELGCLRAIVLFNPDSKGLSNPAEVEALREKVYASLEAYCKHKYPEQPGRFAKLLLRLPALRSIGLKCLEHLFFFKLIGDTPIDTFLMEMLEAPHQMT

Take `C=C1CC[C@H]2C[C@@H]1C2(C)C`: the Potency entry in [1], in test [2], in test [8], in [9], in [11] and in test [12] was “inactive” throughout. Besides, the Potency result in test [14] was “inactive”. In addition, the molecule was classed as inactive in [3], in test [4], in [5], in [6], in test [7] and in [10]. In addition, in test [13], the call was inactive.

As to `CCN(CC)CCNC(=O)c1cc(S(C)(=O)=O)ccc1OC`, the Potency entry in test [1], in [2], in test [8], in test [9], in test [11] and in test [12] was “inactive” throughout. For the same molecule, the Potency entry in test [15] and in [14] was “inactive” each time. The call in test [3], in test [4], in [6], in test [7], in test [10] and in [13] was inactive. Moreover, the result in test [16] and in test [17] was inactive.

As for `CC1=CC(C)C(C=O)CC1` (configuration not stated), the Potency entry in test [1], in test [2], in test [8], in [9], in test [11] and in test [12] was “inactive” each time. Also, the Potency entry in test [14] was “inactive”. Moreover, the call in test [3], in [4], in [5], in [6], in test [7] and in [10] was inactive. Moreover, the outcome in [13] was inactive.

`C[C@](N)(Cc1ccc(O)cc1)C(=O)O`: the activity change, negative = cytotoxicity in test [1] was -0.278% [at 5.95 µM]; in [6], -6.6% [at 6.95 µM]; in [12], 10.7% [at 6.97 µM]; in [13], 0.103% [at 8.39 µM]. Moreover, the values for the viability change, negative = cytotoxic in test [2] and in test [9] were 4.51% [at 6.95 µM] and 6.35% [at 6.97 µM], respectively. Moreover, the activation in test [3] is 0.267% [at 6.95 µM]; in [10], -6.83% [at 6.97 µM]; in test [11] it was 8.62% [at 6.98 µM]; in [14], -0.945% [at 8.36 µM]. Besides, the activity, negative = cytotoxic in test [4] was 2.4% [at 6.95 µM]. For the same molecule, the activity, negative = cytotoxicity in [7] was 1.71% [at 8.39 µM]. Further, the activity change, negative = inhibition in test [8] is 10.5% [at 8.39 µM]. Moreover, in test [15], the activity, negative = inhibition was -1.72% [at 8.39 µM]. Also, the outcome in test [16], in [18], in [19], in test [20] and in [17] was inactive.

With `CCOc1ccc(C(=O)OCCN(CC)CC)cc1`, the Potency entry in test [1], in [2], in [8], in test [9], in test [11] and in test [12] was “inactive” throughout. The Potency entry in test [14] was “inactive”. The molecule was called inactive in test [3], in test [4], in test [5], in [6], in [7] and in [10]. Further, the result in [13] was inactive.

Consider `CCOC(=O)c1ccc(C)cc1`, for which the Potency result in test [1], in test [2], in test [8], in [9], in [11] and in test [12] was “inactive” in each case. Moreover, the Potency result in test [14] is “inactive”. Moreover, the outcome in test [3], in [4], in test [5], in test [6], in [7] and in test [10] was inactive. Besides, the molecule was classed as inactive in test [13].

With `CC(C)(c1ccc(O)cc1)c1ccc(O)cc1`, the Potency result in [1], in test [2], in [9], in [12], in [15] and in test [14] was “inactive” in each case. Further, the molecule was classed as inactive in [3], in test [4], in [5], in [6], in test [7] and in [10]. Also, the call in test [13], in test [16], in test [18], in test [19], in test [20] and in test [17] was inactive.

Consider `O=C(O)COc1nn(Cc2ccccc2)c2ccccc12`, for which the Potency entry in test [1], in [2], in [8], in [9], in test [11] and in test [12] was “inactive” in each case. In addition, in test [14], the Potency entry was “inactive”. The outcome in test [3], in [4], in test [5], in test [6], in test [7] and in test [10] was inactive. The call in [13] was inactive.

`CC(C)(C)c1ccc(O)c(O)c1`: the Potency in test [1] is 25.4 µM (active); in test [8] it was 25.2 µM (active) and 27.3 µM (active). Moreover, the molecule was called inactive in [3], in test [4], in test [5], in [6], in test [7] and in test [16]. For the same molecule, the call in [17] was inactive. Moreover, the Potency result in test [9] and in test [12] was “inactive” each time.

For `CC(=O)N(CC(O)CO)c1c(I)c(C(=O)NCCO)c(I)c(C(=O)NCC(O)CO)c1I` (configuration not stated), the Potency entry in test [1], in test [2], in [8], in test [9], in [11] and in test [12] was “inactive” throughout. In test [14], the Potency result was “inactive”. Besides, the result in test [3], in test [4], in [5], in [6], in [7] and in test [10] was inactive. In addition, the result in test [13] was inactive.

For the molecule `CC(C)(C)c1nnc(NS(=O)(=O)c2ccccc2)s1`, the Potency result in [1], in test [2], in [8], in test [9], in test [11] and in test [12] was “inactive” each time. In addition, the Potency result in test [14] was “inactive”. The molecule was called inactive in test [3], in test [4], in test [5], in test [6], in test [7] and in [10]. The outcome in test [13] was inactive.

With `CO[Si](CCCOCC1CO1)(OC)OC` (configuration not stated), the Potency entry in [1], in test [8], in test [9], in test [12] and in [14] was “inactive” throughout. Further, the outcome in test [3], in test [4], in test [5], in [6], in test [7] and in test [10] was inactive. The molecule was classed as inactive in test [13].

On to `O=C(O)CNC(=O)c1ccc([N+](=O)[O-])cc1`, for which the Potency result in test [2], in [8], in [9], in test [11], in [12] and in test [14] was “inactive” in each case. In addition, the molecule was classed as inactive in test [3], in [4], in [5], in test [6], in test [7] and in [10]. The call in test [13] was inactive.
